Inconclusive results are not listed. Entries that show only a call come without a potency. Some compounds were tested as several samples or in several runs, with calls that do not always agree. Active and inactive are the calls of the source. Calls come from the whole dose curve; as a rule, active = well fitted inhibition curve with a large enough effect in the signal ratio in the repeat runs (not every such curve was filed as active); inconclusive = weak or mixed curves, or effect the other way; inactive = no such curve, though single readings can be large or run the other way; the % refers to the signal ratio.
target: Vitamin D3 receptor (Homo sapiens) (UniProt P11473); test: qHTS assay to identify small molecule antagonists of the vitamin D receptor (VDR) signaling pathway (AID 743223); settings: VDR-UAS-bla HEK293T, beta-lactamase FRET ratio, 16 h; series mostly up to 61 µM
Sequence (P11473 whole entry, looked up): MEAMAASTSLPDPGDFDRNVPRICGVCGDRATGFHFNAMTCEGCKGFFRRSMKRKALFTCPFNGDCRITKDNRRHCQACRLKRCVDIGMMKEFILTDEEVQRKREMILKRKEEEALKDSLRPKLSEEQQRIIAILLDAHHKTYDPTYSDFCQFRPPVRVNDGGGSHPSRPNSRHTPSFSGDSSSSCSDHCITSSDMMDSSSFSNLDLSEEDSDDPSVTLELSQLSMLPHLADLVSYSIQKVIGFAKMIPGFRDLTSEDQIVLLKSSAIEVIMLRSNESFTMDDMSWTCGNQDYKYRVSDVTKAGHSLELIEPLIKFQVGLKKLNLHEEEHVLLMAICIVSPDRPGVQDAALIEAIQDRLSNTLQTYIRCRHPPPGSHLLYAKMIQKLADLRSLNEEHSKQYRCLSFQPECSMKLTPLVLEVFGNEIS
Description: U.S. Tox21 Program National Center for Advancing Translational Sciences [NCATS] NIH Chemical Genomics Center [NCGC] U.S. Environmental Protection Agency [EPA] National Institutes of Environmental Health Sciences [NIEHS] National Toxicology Program [NTP] U.S. Food and Drug Administration [FDA] Tox21 Assay Overview: The vitamin D receptor (VDR), a member of nuclear hormone receptor superfamily, plays a critical role in calcium homeostasis and bone metabolism. It is also involved in cell differentiation and growth, and thrombogenicity.
Tox21 Assay Protocol Summary: VDR-bla cells were dispensed at 2,000 cells/5 uL of assay medium per well into black wall/clear-bottom 1536-well plates using a Multidrop Combi (Thermo Fisher Scientific, Waltham, MA) dispenser. After the assay plates were incubated at a 37C and 5% CO2 for 4 h, 23 nL of compounds dissolved in DMSO, positive controls or DMSO only was transferred to the assay plate by a Pintool station (Kalypsys, San Diego, CA), followed by addition of 1 uL of 1alpha, 25-Dihydroxy Vitamin D3 (3 nM, final concentration in the wells) using a Bioraptr Flying Reagent Dispenser (FRD) workstation (Beckman Coulter, Indianapolis, IN). The plates were incubated at 37C and 5% CO2 for 16 h, and then 1 uL of LiveBLAzerTM B/G FRET substrate was added using a Bioraptr FRD. The plates were incubated at room temperature for 2 h and fluorescence intensity was measured by an Envision plate reader (PerkinElmer, Shelton, CT).
Potency is the fitted concentration of half-maximal effect.

| SMILES | Potency |
| --- | --- |
| NC(=O)NO | inactive |
| CC(C)(C)CC(C)(C)c1ccc(O)c(-n2nc3ccccc3n2)c1 | inactive |
| C#C[C@]1(O)CC[C@H]2[C@@H]3CCC4=CC(=O)CC[C@@H]4[C@H]3CC[C@@]21CC | inactive |
| OC[C@@H](O)[C@@H](O)[C@H](O)[C@H](O)CO | inactive |
| O=C(OCc1ccccc1)c1ccccc1 | inactive |
| CC(=O)/C=C/C1=C(C)CCCC1(C)C | inactive |
| CCCCCCCCCCCCCC(=O)OC(C)C | inactive |
| Cc1c(N(C)C)c(=O)n(-c2ccccc2)n1C | inactive |
| CCN(CC)CCOC(=O)c1ccc(N)cc1 | inactive |
| C=CC(=O)NC(C)(C)CS(=O)(=O)O | inactive |
| O=[N+]([O-])c1ccc(O)cc1 | inactive |
| CO[C@H]1C=CO[C@@]2(C)Oc3c(C)c(O)c4c(O)c(c(/C=N/N5CCN(C)CC5)c(O)c4c3C2=O)NC(=O)/C(C)=C\C=C[C@H](C)[C@H](O)[C@@H](C)[C@@H](O)[C@@H](C)[C@H](OC(C)=O)[C@@H]1C | inactive |
| CC(=O)c1ccc(S(=O)(=O)NC(=O)NC2CCCCC2)cc1 | inactive |
| Cc1cccc(C)c1O | inactive |
| CCc1cc(C(N)=S)ccn1 | inactive |
| Cc1cccc(Nc2cc(Cl)nc(SCC(=O)O)n2)c1C | inactive |
| COCC(C)N (stereo not given) | inactive |
| O=C1OC(c2ccc(O)cc2)(c2ccc(O)cc2)c2ccccc21 | inactive |
| CCCCCCCCOc1ccc(C(=O)c2ccccc2)c(O)c1 | inactive |
| N[C@@H](Cc1c[nH]c2ccccc12)C(=O)O | inactive |

| SMILES | Potency |
| --- | --- |
| O=C1CCCCCN1 | inactive |
| OCCCc1ccccc1 | inactive |
| O=C(O)CCCCC1CCSS1 (stereo not given) | inactive |
| COC(=O)C1CCC(C(=O)OC)CC1 (stereo not given) | inactive |
| COc1ccccc1O | inactive |
| CCCCOC(=O)CCCCCCCCC(=O)OCCCC | inactive |
| CC(O)COc1ccccc1 (stereo not given) | inactive |
| NCCNc1cccc2ccccc12 | 43.6 µM (active) and inactive |
| CN/C(=C\[N+](=O)[O-])NCCSCc1ccc(CN(C)C)o1 | inactive |
| COc1ccccc1NC(=O)CC(C)=O | inactive |
| CCOCCO | inactive |
| CCCCOCCOCCOC(C)=O | inactive |
| CC1(C)O[C@@H]2[C@@H](CO[C@@]3(COS(N)(=O)=O)OC(C)(C)O[C@@H]23)O1 | inactive |
| Cc1ccc(O)c(-n2nc3ccccc3n2)c1 | inactive |
| CC1=C(/C=C/C(C)=C/C=C/C(C)=C/C(=O)O)C(C)(C)CCC1 | inactive |
| CCOC(=O)C(C)(C)Oc1ccc(Cl)cc1 | inactive |
| c1ccc2[nH]c(-c3cscn3)nc2c1 | inactive |
| COc1cc(O)c(C(=O)c2ccccc2)cc1S(=O)(=O)O | inactive |
| C=C(C)C(N)=O | inactive |
| Nc1cccc(N)c1 | inactive |

Source: PubChem BioAssay (Tox21)
